The values that follow come from PubChem BioAssay (Tox21).

SMILES strings stand for the structures. Values joined by “and” are separate entries in the source; they are usually repeats but may differ in a detail not shown here. Equal entries are not always repeated. Results filed as inconclusive are left out. Some structures have more than one record in an assay (separate samples or runs), and their calls can disagree. Active and inactive are the calls of the source. Unless noted, the call rests on the fitted dose curve; in most records, active means well fitted curve in the direction sought with a large enough effect in the repeat runs; inconclusive means weak or mixed curves; inactive means no such curve, though single readings can be large; an effect the other way counts as inactive or inconclusive.

Test [1] in a line: qHTS assay to identify small molecule agonists of the RXR signaling pathway - cell viability counter screen (AID 1159529). Further: nearly all actives have a fitted effect of over 50% in size. Further: potency means the concentration at half of the fitted maximal effect. The method in brief: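 Same-well viability check after the LiveBLAzer FRET read: CellTiter-Glo added, luminescence measured after 30 min at room temperature. Reporter HEK 293T cells had been treated with compounds for 16 hr following a 5 hr preincubation.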
In general terms: Quantitative high-throughput screening tests each substance at several concentrations.

Test [2] is described as follows: qHTS assay to identify small molecule antagonists of the retinoid acid receptor (RAR) signaling pathway - cell viability counter screen (AID 1159551). Further: nearly all actives have a fitted effect of over 35% in size. Further: potency means the concentration at half of the fitted maximal effect. In short, it runs like this:
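Cells (C3RL4) are plated, incubated overnight, dosed with compound in DMSO, then given retinol at 1 uM final. After 6 h at 37 C, CellTiter-Glo is added and luminescence read following 30 min at room temperature.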

The nature of test [3]: qHTS assay to identify small molecule antagonists of the estrogen related receptor (ERR) signaling pathway from Tox21 library - cell viability counter screen (AID 1224834). Further: nearly all actives have a fitted effect of over 30% in size. Further: potency means the concentration at half of the fitted maximal effect. The method in brief:
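ERR cells, 2,000/well; 6 h settle at 37 C/5% CO2; pin-tool compound transfer in DMSO; 17.5 h at 37 C; CellTiter-Fluor, 30 min; fluorescence intensity.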

The target of test [4] is Luciferin 4-monooxygenase (Photinus pyralis) (UniProt P08659). Nature of the test: qHTS assay to identify small molecule inhibitors of firefly luciferase (AID 1224835). Further: nearly all actives have a fitted effect of over 25% in size. Further: potency means the concentration at half of the fitted maximal effect. The method in brief:
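Quantitative HTS format; KM concentrations of both substrates. Purified P. pyralis FLuc activity quantified from luminescence images.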

Test [5] in a line: qHTS assay to identify small molecule agonists of the constitutive androstane receptor (CAR) signaling pathway - cell viability counter screen (AID 1224836). Further: nearly all actives have a fitted effect of over 45% in size. Further: potency means the concentration at half of the fitted maximal effect. The method in brief:
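Compound titrations (15 concentrations) went onto HepG2-CYP2B6-hCAR cells 4 h after seeding, alongside PK11195 at a final 0.75 uM; a 23 h, 37 C/5% CO2 incubation preceded CellTiter-Fluor viability measurement.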

A short description of test [6]: qHTS assay to identify small molecule antagonists of the constitutive androstane receptor (CAR) signaling pathway - cell viability counter screen (AID 1224837). Further: nearly all actives have a fitted effect of over 45% in size. Further: potency means the concentration at half of the fitted maximal effect. The method in brief: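 Viability was measured with CellTiter-Fluor in a HepG2 line carrying stably transfected hCAR and a CYP2B6-2.2kb construct. Cells were exposed for 23 hr at 37 C to 15 compound concentrations with 50 nM CITCO as agonist.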

Test [7] can be described thus: qHTS assay to identify small molecule antagonists of the estrogen related receptor signaling pathway with the pleiotropic PPARgamma coactivator (PGC) from Tox21 10K library - cell viability counter screen (AID 1224840; active means well fitted cell-killing curve with a large enough effect in the repeat runs, not every such curve was filed as active; further: nearly all actives have a fitted effect of over 40% in size; further: potency means the concentration at half of the fitted maximal effect). The method in brief:
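Multiplexed viability counter screen in the PGC/ERR cell line: cells treated with DMSO-dissolved compounds for 17.5 hours at 37 C, then viability measured as CellTiter-Fluor fluorescence.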

Test [8] in a line: qHTS assay to identify small molecule antagonists of the estrogen related receptor signaling pathway with the pleiotropic PPARgamma coactivator (PGC) from Tox21 10K library (AID 1224841; call rule not given here; further: actives are mostly falling curves and most rising ones were filed inactive; nearly all actives have a fitted effect of over 50% in size; further: potency means the concentration at half of the fitted maximal effect). In short, it runs like this: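 Steps: plate 2,000 PGC/ERR cells per well; incubate 6 h at 37 C with 5% CO2; transfer compounds from DMSO stocks by pin tool; incubate 18 h at 37 C; add One-Glo; measure luminescence 30 min later.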

A short description of test [9]: qHTS assay to identify small molecule agonists of the estrogen related receptor signaling pathway with the pleiotropic PPARgamma coactivator (PGC) from Tox21 10K library (AID 1224842). Further: nearly all actives have a fitted effect of over 15% in size. Further: potency means the concentration at half of the fitted maximal effect. In short, it runs like this:
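PGC/ERR reporter cells (NTP line) were seeded 2,000 per well, rested 6 h at 37 C/5% CO2, then pin-dosed with compounds in DMSO for 18 h at 37 C; luciferase read by One-Glo luminescence after 30 min at room temperature.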

For test [10], the target named is Thyrotropin receptor (Homo sapiens) (UniProt P16473). Kind of test: qHTS assay to identify small molecule agonists of the thyroid stimulating hormone receptor (TSHR) signaling pathway (AID 1224843; calls by dose curve; further: nearly all actives have a fitted effect of over 45% in size). The method in brief: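 Using 15 concentrations per compound in triplicate, cAMP production was monitored in TSHR-HEK293 cells after 30 min compound incubation at RT; HTRF reagents followed, with fluorescence intensity recorded after 1 h.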
Thyrotropin receptor (Homo sapiens), sequence (P16473 whole entry, looked up): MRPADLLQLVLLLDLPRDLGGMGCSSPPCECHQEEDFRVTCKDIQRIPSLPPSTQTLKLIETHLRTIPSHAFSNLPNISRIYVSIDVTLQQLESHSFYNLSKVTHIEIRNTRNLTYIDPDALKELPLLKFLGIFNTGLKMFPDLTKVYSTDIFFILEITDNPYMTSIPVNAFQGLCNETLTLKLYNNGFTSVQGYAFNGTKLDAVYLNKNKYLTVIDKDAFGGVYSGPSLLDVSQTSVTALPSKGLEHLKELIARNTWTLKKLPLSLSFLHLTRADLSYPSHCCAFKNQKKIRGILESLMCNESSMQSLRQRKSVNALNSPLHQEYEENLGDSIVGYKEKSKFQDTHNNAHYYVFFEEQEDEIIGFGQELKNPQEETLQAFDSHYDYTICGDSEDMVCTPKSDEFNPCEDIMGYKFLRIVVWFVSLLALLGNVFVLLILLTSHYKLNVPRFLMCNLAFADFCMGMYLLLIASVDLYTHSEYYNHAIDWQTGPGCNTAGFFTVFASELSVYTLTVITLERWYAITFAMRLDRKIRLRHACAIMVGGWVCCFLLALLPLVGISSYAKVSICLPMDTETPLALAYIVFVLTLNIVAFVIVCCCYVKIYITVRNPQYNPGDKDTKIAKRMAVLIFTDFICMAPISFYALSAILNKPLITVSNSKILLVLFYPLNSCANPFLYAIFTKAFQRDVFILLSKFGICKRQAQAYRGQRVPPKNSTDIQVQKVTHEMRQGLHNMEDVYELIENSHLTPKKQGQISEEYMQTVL

Test [11] is described as follows: qHTS assay to identify small molecule antagonists of the estrogen related receptor (ERR) signaling pathway - cell viability counter screen (AID 1224818). The method in brief: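 ERR cells, 2,000/well; 6 h settle at 37 C/5% CO2; compound pin transfer (DMSO); 17.5 h at 37 C; CellTiter-Fluor, 30 min, fluorescence read.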
Test [12] is described as follows: qHTS assay to identify small molecule antagonists of the estrogen related receptor signaling pathway with the pleiotropic PPARgamma coactivator (PGC) cell viability counter screen (AID 1224822). In short, it runs like this: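 Multiplexed viability counter screen run in PGC/ERR cells treated with compounds for 17.5 h at 37 C; live-cell protease signal measured by CellTiter-Fluor fluorescence.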

Test [13] has as its target Nuclear receptor subfamily 1 group I member 3 (Homo sapiens) (UniProt Q14994). Kind of test: qHTS assay to identify small molecule antagonists of the constitutive androstane receptor (CAR) signaling pathway (AID 1224838).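 Further: HepG2 cells stably expressing hCAR with CYP2B6 luciferase reporter stimulated by CITCO; nearly all actives have a fitted effect of over 40% in size.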 Further: potency means the concentration at half of the fitted maximal effect. In short, it runs like this: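 Antagonist mode used CITCO at a final 50 nM to activate CAR in human hepatoma HepG2 cells carrying stable hCAR and a 2.2 kb CYP2B6 promoter-luciferase construct. Compounds were tested at 15 concentrations over 24 h, with luminescence as the end point.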

Test [14] has the same target. Kind of test: qHTS assay to identify small molecule agonists of the constitutive androstane receptor (CAR) signaling pathway (AID 1224839). Further: nearly all actives have a fitted effect of over 15% in size. Further: potency means the concentration at half of the fitted maximal effect. In short, it runs like this:
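In this screen, CAR-driven CYP2B6 promoter activity is measured by luminescence in HepG2-CYP2B6-hCAR cells after 24 h with test compounds and 0.75 uM PK11195 (final concentration).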

Test [15] in a line: qHTS assay to identify small molecule antagonists of the retinoic acid receptor (RAR) signaling pathway (AID 1159552; further: nearly all actives have a fitted effect of over 50% in size). The method in brief:
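Readout: luciferase luminescence, 30 min post-reagent at RT. Setup: C3RL4 RARE reporter cells, compounds plus retinol 1 uM final, 6 hr incubation at 37 C and 5% CO2.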

Test [16] in a line: qHTS assay to identify small molecule agonists of the retinoic acid receptor (RAR) signaling pathway (AID 1159553). The settings on record: C3RL4 RARE luciferase reporter, agonist, 6 h; activation: at 73.3 µM (top of the series) unless noted. The method in brief:
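Seed C3RL4 reporter cells at 1,000 per well and incubate overnight at 37 C. Add compounds in DMSO, incubate 6 hr. Add luciferase reagent, wait 30 min at room temperature, read luminescence.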

Nuclear receptor subfamily 1 group I member 3 (Homo sapiens), sequence (Q14994 whole entry, looked up): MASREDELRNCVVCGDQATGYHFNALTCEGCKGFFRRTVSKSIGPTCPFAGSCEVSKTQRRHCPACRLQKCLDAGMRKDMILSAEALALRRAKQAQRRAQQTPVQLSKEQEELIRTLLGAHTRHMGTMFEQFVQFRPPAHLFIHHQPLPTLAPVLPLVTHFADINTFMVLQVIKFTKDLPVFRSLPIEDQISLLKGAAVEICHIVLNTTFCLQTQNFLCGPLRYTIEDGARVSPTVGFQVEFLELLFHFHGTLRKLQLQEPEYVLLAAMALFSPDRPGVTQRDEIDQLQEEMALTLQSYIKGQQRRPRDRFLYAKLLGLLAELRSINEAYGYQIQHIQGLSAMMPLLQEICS
Luciferin 4-monooxygenase (Photinus pyralis), sequence (P08659 whole entry, looked up): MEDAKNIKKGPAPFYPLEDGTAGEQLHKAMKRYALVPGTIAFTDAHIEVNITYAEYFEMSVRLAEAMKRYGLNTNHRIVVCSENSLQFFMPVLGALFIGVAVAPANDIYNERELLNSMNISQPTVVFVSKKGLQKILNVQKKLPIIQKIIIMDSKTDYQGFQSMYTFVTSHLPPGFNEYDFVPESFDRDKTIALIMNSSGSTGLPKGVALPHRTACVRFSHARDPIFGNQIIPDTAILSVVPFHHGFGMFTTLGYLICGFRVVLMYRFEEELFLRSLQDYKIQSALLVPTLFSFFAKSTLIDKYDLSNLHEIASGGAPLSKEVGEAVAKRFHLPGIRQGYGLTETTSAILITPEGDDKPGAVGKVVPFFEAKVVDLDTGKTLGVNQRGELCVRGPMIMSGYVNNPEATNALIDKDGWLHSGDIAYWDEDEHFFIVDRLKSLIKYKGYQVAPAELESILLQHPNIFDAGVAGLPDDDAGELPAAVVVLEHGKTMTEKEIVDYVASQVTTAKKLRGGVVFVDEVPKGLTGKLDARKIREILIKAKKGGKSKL

For `Cc1cc(Cl)ccc1N=CN(C)C`, the Potency result in test [1], in test [2], in test [3], in test [4], in test [5] and in [6] was “inactive” in each case. In addition, the Potency entry in [7], in [8], in [9] and in test [10] was “inactive” in each case.

Turning to `[Cl-].[Cl-].[Cl-].[Fe+3]`, the Potency entry in test [1], in test [2], in test [3], in [5], in test [6] and in test [7] was “inactive” throughout.

In the case of `C[N+](C)(C)CC(=O)O`, the Potency result in test [1], in test [2], in test [12], in test [3], in [5] and in test [6] was “inactive” in each case. Besides, in test [7], the Potency entry is “inactive”. Further, the outcome in test [11] was inactive.

With `CNC(=S)S`, the Potency result in test [1], in [2], in test [3], in test [4], in test [5] and in test [6] was “inactive” in each case. Also, the Potency entry in test [13], in test [14], in [7] and in test [10] was “inactive” in each case.

As for `CC(C)Nc1ccc(Nc2ccccc2)cc1`, the Potency is 19.4 µM (active) and 21.9 µM (active) in test [1]; 27.2 µM (active) and 61.1 µM (active) in test [3]; 31.6 µM (active) and 35.6 µM (active) in test [4]; 54.3 µM (active) in test [6]; 13.6 µM (active) and 27.3 µM (active) in [14]; 43.1 µM (active) in test [7]. Further, the Potency in test [8] is 54.3 µM (active) and inactive; in [9] it was “inactive and 19.3 µM (active)”. The Potency result in test [13] was “inactive”.

On to `Cc1ccc([N+](=O)[O-])cc1`, for which the Potency entry in test [1], in test [2], in test [3], in test [5], in test [6] and in test [13] was “inactive” in each case. The Potency entry in [14], in test [7] and in [10] was “inactive” throughout.

Take `CCOP(=S)(OCC)SCSC(C)(C)C`: the Potency entry in test [1], in [2], in [3], in test [5], in test [6] and in test [13] was “inactive” throughout. Moreover, the Potency result in test [14], in [7] and in [10] was “inactive” in each case.

In the case of `C[N+](C)(C)CC(=O)[O-]`, the Potency result in test [1], in [2], in test [3], in [4], in [5] and in test [6] was “inactive” each time. Further, the Potency entry in test [7] was “inactive”.

`CCC[CH2][Sn]([Cl])([CH2]CCC)[CH2]CCC`: the Potency in [1] is 1.1 µM (active); in test [2], 3.86 µM (active) and 8.63 µM (active); in test [3] it was 2.17 µM (active) and 1.22 µM (active); in test [4], 31.8 µM (active) and 39.9 µM (active); in test [5] it was 546 nM (active) and 545 nM (active); in [6], 1.54 µM (active) and 686 nM (active). Also, the Potency in [13] is 244 nM (active) and 386 nM (active); in test [7] it was 1.09 µM (active) and 864 nM (active). Further, the Potency result in test [14] is “inactive”.

Consider `O=[N+]([O-])c1ccc(Nc2ccccc2)cc1`, for which the Potency result in [2], in test [15], in test [16], in [4], in [13] and in [14] was “inactive” each time. In addition, the Potency entry in test [8], in test [9] and in test [10] was “inactive” in each case. For the same compound, the Potency in test [3] was 27.5 µM (active) and 30.6 µM (active); in test [5], 48.9 µM (active); in test [6], 30.9 µM (active).

For the compound `CN(C)c1nc(=O)n(C2CCCCC2)c(=O)n1C`, the Potency result in [1], in test [2], in test [3], in test [4], in test [5] and in test [6] was “inactive” throughout. Further, the Potency entry in test [13], in [14], in test [7] and in test [10] was “inactive” throughout.

Turning to `COP(=O)(NC(C)=O)SC` (configuration not stated), the Potency result in test [1], in test [2], in [3], in test [5], in test [6] and in [13] was “inactive” in each case. For the same compound, the Potency result in test [14] and in test [7] was “inactive” throughout.
